target: ZFAND2A; assay: pooled miR-30 sensor sort-seq; sequence = guide strand; conditions: shRNA
Also: reference of the scale not given here.

| Sequence | sensor-assay potency score (higher = more potent) |
| --- | --- |
| TTGGGCACATACCATCTGCAGC | -1.16 |
| TTCTGAACAATGCTTCCCCAAA | -1.18 |
| TTTCTGAACAATGCTTCCCCAA | -0.747 |
| TACTGGAAGAAAATCTAGCTGC | 0.313 |
| TTCTCTTTCTTCTTCCCAGGGT | 0.483 |
| TTTTACTGGAAGAAAATCTAGC | -0.26 |
| TACTGGGACGAGCACATCCTTC | -1.34 |
| TTACAGAGTGGGCATACTGGGA | -0.899 |
| TACCATCTGCAGCATCTCTTTC | -0.989 |
| TCTCTTTCTTCTTGCAGCCCTC | -1.15 |
| AGTCTTTTCTGAACAATGCTTC | -1.25 |

target: ZFAND6; assay: as above; conditions: shRNA

| Sequence | sensor-assay potency score (higher = more potent) |
| --- | --- |
| TTGTGTACATCTGAGTAACGGT | -0.562 |
| TTCCTGCACATGAAACAGCGAT | -1.19 |
| TTTCTCAGCAGCATCGGCTTTG | -0.787 |
| TACTACTATTCTGTCTTTGAAG | -0.924 |
| TTCCATAAAATCCACAGCCAGT | -1.07 |
| TCTACCATTACTACTATTCTGT | 0.0585 |
| TAGCATACTGAACACATGCCAT | -0.592 |
| TAGATGAAGATGTAGAGTCTAA | -0.473 |
| TAGAGTCTAATGCTGACTGGGC | -0.0965 |
| AAGATGTAGAGTCTAATGCTGA | -0.785 |
| TTTTCACCAACAACTACTGGAT | -0.128 |
| TTATTCTACCATTACTACTATT | -1.18 |

— the OligoGym collection
